Chlamy TAG = inducers of triacylglycerol accumulation in Chlamydomonas reinhardtii algae; Chlamydomonas reinhardtii TAG, Nile Red fluorescence, 72 h; calls only at 10 µM (by protocol); actives 0.84% (n = 44,000); AID 1159537; call rule not given here;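 also: hits raise Nile Red signal meaning more stored TAG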
* hit, by the source's call. The sample as a whole holds a higher share of hits than the screen did.

What do the screens show for `O=C(CN1CCN(c2ccc(F)cc2)CC1)Nc1ccc(Cl)cc1C(=O)c1ccccc1`?
Chlamy TAG: inactive

Results for CN1CCN(c2cc(N3CCCC3)ccc2[N+](=O)[O-])CC1 ?
Chlamy TAG: inactive

What do the screens show for `COc1cccc(N2CCN(Cc3ccc([N+](=O)[O-])cc3)CC2)c1`?
Chlamy TAG: active

What do the screens show for `O=[N+]([O-])c1ccc(N2CCNCC2)cc1SCc1ccco1`?
Chlamy TAG: inactive

Results for CCOc1ccc(CN2CCN(c3ccccc3C)CC2)cc1 ?
Chlamy TAG: active

What do the screens show for `Oc1ccc(CN2CCN(Cc3ccccc3)CC2)cc1`?
Chlamy TAG: active

Results for O=[N+]([O-])c1ccc(CN2CCN(c3ccccc3)CC2)cc1 ?
Chlamy TAG: active

How did O=c1c2ccccc2nc(/C=C/c2ccccc2F)n1-c1ccccc1 do in these assays?
Chlamy TAG: inactive

How did CC/C(=C\c1cc(Br)c(O)c(OC)c1)[N+](=O)[O-] do in these assays?
Chlamy TAG: inactive

How did COc1cccc(/C=C/c2nc3ccccc3c(=O)n2-c2ccccc2)c1O do in these assays?
Chlamy TAG: inactive

How did CCN1CCN(Cc2cccc(Br)c2)CC1 do in these assays?
Chlamy TAG: inactive

How did Cc1ccccc1N1CCN(Cc2ccc(O)cc2)CC1 do in these assays?
Chlamy TAG: active

Results for CN1CCN(Cc2c(Cl)cccc2Cl)CC1 ?
Chlamy TAG: inactive

Results for Cc1ccc(-n2c(/C=C/c3ccc(O)c(O)c3)nc3ccccc3c2=O)cc1 ?
Chlamy TAG: inactive

Results for O=[N+]([O-])c1ccc(N2CCN(Cc3ccc(F)c(Br)c3)CC2)cc1 ?
Chlamy TAG: inactive

Results for COc1ccc(CN2CCN(c3ccccc3)CC2)cc1O ?
Chlamy TAG: inactive

Results for COc1ccc(N2CCN(Cc3ccc(Cl)cc3Cl)CC2)cc1 ?
Chlamy TAG: inactive

Results for O=[N+]([O-])/C=C/c1ccccc1OCc1ccc(Br)cc1 ?
Chlamy TAG: inactive

How did COc1ccc(CNCCc2cccc(F)c2)cc1C do in these assays?
Chlamy TAG: inactive

What do the screens show for `O=c1c2ccccc2nc(/C=C/c2cccnc2)n1-c1ccc(Br)cc1`?
Chlamy TAG: inactive

Results for O=[N+]([O-])c1ccc(CN2CCN(c3ccc(F)cc3)CC2)cc1 ?
Chlamy TAG: active

How did Nc1ccc(Br)cc1C(=O)c1ccccc1F do in these assays?
Chlamy TAG: inactive

What do the screens show for `c1ccc(CN2CCN(c3ccccc3)CC2)cc1`?
Chlamy TAG: inactive

Results for O=[N+]([O-])c1ccc(N2CCN(Cc3c(F)cccc3Cl)CC2)cc1 ?
Chlamy TAG: inactive

Results for CCC(C)N1CCN(Cc2ccccc2)CC1 (stereo unspecified) ?
Chlamy TAG: inactive

How did COc1ccccc1N1CCN(Cc2ccc(C(C)C)cc2)CC1 do in these assays?
Chlamy TAG: inactive

How did O=c1c2ccccc2nc(Cc2ccccc2)n1-c1cccc([N+](=O)[O-])c1 do in these assays?
Chlamy TAG: inactive

How did CCOc1cccc(CN2CCN(C)CC2)c1O do in these assays?
Chlamy TAG: inactive

What do the screens show for `CN(C)c1ccc(CN2CCN(c3ccc(F)cc3)CC2)cc1`?
Chlamy TAG: inactive

Results for COc1ccc(N2CCN(Cc3ccc(F)cc3)CC2)cc1 ?
Chlamy TAG: inactive

What do the screens show for `CC(C)c1ccc(C(=O)CN(C)C)cc1`?
Chlamy TAG: inactive

What do the screens show for `Cc1ccc([C@H]2NCC[C@@]3(O)CCCC[C@H]23)cc1`?
Chlamy TAG: inactive

Results for CN1CCN(c2ccc([N+](=O)[O-])c(N3CCCCC3)c2)CC1 ?
Chlamy TAG: active

Results for CCCCn1c(C)c(C(C)=O)c2cc(OC)ccc21 ?
Chlamy TAG: inactive

What do the screens show for `COc1ccc(N2CCN(Cc3ccc(Cl)cc3)CC2)cc1`?
Chlamy TAG: active

Results for Cc1ccc(CN2CCN(C(=O)Cc3ccccc3)CC2)cc1 ?
Chlamy TAG: inactive

What do the screens show for `O=[N+]([O-])c1ccc(CN2CCN(c3ccc(Cl)cc3)CC2)cc1`?
Chlamy TAG: inactive

What do the screens show for `COc1cccc(-n2c(-c3ccc([N+](=O)[O-])cc3)nc3ccccc3c2=O)c1`?
Chlamy TAG: inactive

How did O=c1cccc2n1C[C@H]1C[C@H]2CN(Cc2ccc([N+](=O)[O-])cc2)C1 do in these assays?
Chlamy TAG: inactive

How did C#CCSc1nc2ccccc2c(=O)n1-c1ccc(C)cc1 do in these assays?
Chlamy TAG: inactive

How did CCc1ccc(CN2CCN(CC)CC2)cc1 do in these assays?
Chlamy TAG: active

What do the screens show for `Fc1ccc(CN2CCN(c3ccccc3)CC2)cc1`?
Chlamy TAG: inactive

Results for COc1ccc(CN2CCN(c3cccc(Cl)c3)CC2)cc1O ?
Chlamy TAG: inactive

How did O=[N+]([O-])c1ccccc1N1CCNCC1 do in these assays?
Chlamy TAG: inactive

What do the screens show for `Clc1cccc(CN2CCN(Cc3ccc4c(c3)OCO4)CC2)c1`?
Chlamy TAG: inactive

How did Cc1ccc(C)c(N2CCN(Cc3cccc([N+](=O)[O-])c3)CC2)c1 do in these assays?
Chlamy TAG: inactive

What do the screens show for `COc1ccccc1N1CCN(Cc2ccc(C)cc2)CC1`?
Chlamy TAG: active

How did Oc1ccc(CN2CCN(c3ccccc3)CC2)cc1 do in these assays?
Chlamy TAG: active

What do the screens show for `CCOc1ccc(CN2CCN(c3ccc(OC)cc3)CC2)cc1`?
Chlamy TAG: inactive

What do the screens show for `COc1cccc(CN2CCN(c3cccc(Cl)c3)CC2)c1`?
Chlamy TAG: inactive

What do the screens show for `CC(C(=O)Nc1ccc(Cl)cc1C(=O)c1ccccc1)N1CCOCC1` (stereo unspecified)?
Chlamy TAG: inactive

How did COc1ccc(CN2CCN(c3ccccc3OC)CC2)cc1C do in these assays?
Chlamy TAG: inactive

What do the screens show for `Clc1ccc(CN2CCN(c3ccccc3)CC2)cc1Cl`?
Chlamy TAG: inactive

Results for COc1ccc(CCNCc2c[nH]c3ccccc23)cc1 ?
Chlamy TAG: inactive

What do the screens show for `O=C1CN=C(c2ccccc2)c2oc3ccc(Cl)cc3c2N1`?
Chlamy TAG: inactive

Results for CCC(C)N1CCN(Cc2ccc([N+](=O)[O-])cc2)CC1 (stereo unspecified) ?
Chlamy TAG: active

How did CCOc1cc(CN2CCN(c3ccc(F)cc3)CC2)ccc1O do in these assays?
Chlamy TAG: inactive

Results for Fc1ccc(CN2CCN(c3cccc(Cl)c3)CC2)cc1 ?
Chlamy TAG: active

What do the screens show for `COc1ccccc1N1CCN(Cc2ccc(Cl)cc2)CC1`?
Chlamy TAG: active

What do the screens show for `CCOc1cc(CN2CCN(c3ccccc3Cl)CC2)ccc1O`?
Chlamy TAG: inactive

What do the screens show for `O=[N+]([O-])c1cccc(CNCCc2c[nH]c3ccccc23)c1`?
Chlamy TAG: inactive

How did CCc1ccc(CN2CCCCC2c2cccnc2)cc1 (stereo unspecified) do in these assays?
Chlamy TAG: inactive

Results for Fc1ccc(CN2CCN(c3cccc(Cl)c3)CC2)c(F)c1 ?
Chlamy TAG: inactive

What do the screens show for `COc1ccccc1N1CCN(Cc2ccc(Br)cc2)CC1`?
Chlamy TAG: inactive

How did CCOc1ccccc1CN1CCN(c2ccc(F)cc2)CC1 do in these assays?
Chlamy TAG: inactive

Results for O=[N+]([O-])c1ccc(N2CCN(Cc3ccc(Cl)cc3)CC2)cc1 ?
Chlamy TAG: inactive

How did Cc1cccc(N2CCN(CCc3ccccc3)CC2)c1C do in these assays?
Chlamy TAG: inactive

Results for Cc1cccc(-n2c(/C=C/c3cccnc3)nc3ccccc3c2=O)c1 ?
Chlamy TAG: inactive

How did O=[N+]([O-])c1ccc(N2CCN(Cc3cccc(F)c3)CC2)cc1 do in these assays?
Chlamy TAG: inactive

What do the screens show for `OCCN1CCN(Cc2ccccc2)CC1`?
Chlamy TAG: inactive

Results for Nc1ccc(F)cc1C(=O)c1ccccc1 ?
Chlamy TAG: active

Assay outcomes from PubChem.
